# Test results taken from PubChem BioAssay AID602248 (The Scripps Research Institute Molecular Screening Center, 2012).
# Hit rate of the full screen: of about 360,000 compounds, about 1,700 (0.47%) were called active. The list comes from a sample in which actives are over-represented; it also holds similar structures and randomly drawn compounds. Values without a mark were called inactive. Rule as the data show it: active = activation above about 15%; inactive = the rest.
# Assay: counter-screen for M1 agonists: effect in parental CHO-K1 cells (AID 602248);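 also: untransfected CHO-K1 host cells lacking M1 receptor as counterscreen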
# Conditions: Fluo-8 calcium fluorescence, at 3 µM, stronger effect = higher value
row,Compound,activation
1,CCCCCCCCCCCCn1ccc(=N)cc1,31.4% (active)
2,N=c1ccccn1Cc1ccccc1,15.6% (active)
3,Cc1cc(C(=O)OCC(=O)Nc2c(F)cccc2F)c(C)n1C1CC1,0.33%
4,CN1CCN(C(=S)SCC(=O)Nc2ccc(Cl)cc2C(=O)c2ccccc2)CC1,3.53%
5,O=C(COC(=O)c1ccccc1)Nc1ccc(Cl)cc1C(=O)c1ccccc1,0.05%
6,COC(=O)C1=C(c2cccc(OCc3ccccc3)c2)C[C@@H]2CC[C@H]1N2C(=O)NNCc1ccccc1,0.39%
7,CCOC(=O)CC1=C(C(=O)OCC)C2(C(=O)N1)C(C(=O)OC)=C(N)Oc1ccccc12 (stereo not given),-0.01%
8,CC1=C2C(=O)C3C(CC=C4CC(OC5OC(O)C(O)C(O)C5CO)CCC43C)C2CCC12OC1CC(C)CNC1C2C (stereo not given),1.23%
9,CC(C)N(CC#CCC1(O)c2ccccc2-c2ccccc21)C(C)C,0.55%
10,CCN1CCN(c2nc3c(c(=O)[nH]2)CCC3)CC1,0.18%
11,O=C1NC(=O)C(CCc2ccccn2)(Cc2cccc(Cl)c2Cl)C(=O)N1c1ccc(Br)cc1 (stereo not given),4.3%
12,CCCn1c(C(=O)c2ccccc2OC)nc2ccccc21,-0.18%
13,CN(C)C(=O)Oc1ccc(OCc2cccc[n+]2C)cc1,-0.29%
14,CNC(=O)Nc1ccc(C(O)(C(=O)OC)C(F)(F)F)cc1 (stereo not given),1.17%
15,O=C(CCNS(=O)(=O)c1ccccc1)Nc1ccc(Cl)cc1C(=O)c1ccccc1,16% (active)
